Sampled rows, rich in hits. Any-hit rate of the full collection: about 1.6%.
HTR2A ag: agonists of mouse serotonin 5-HT2A receptor (HTR2A). activation, % at 7.6 µM. P35363. 360,000 compounds, 0.66% hits. CHO-K1 mHTR2A beta-arrestin complementation, luminescence; percent of 30 µM serotonin response;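 active means activation above a run cutoff, the mean activation of all tested compounds plus 3 SD, cut at about 14% in these data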;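 further: 0% = plate median of compound wells and 100% = 30 µM serotonin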
OPRM1-OPRD1 ag: agonists of human mu-delta opioid receptor heterodimerization. cells, OPRM1-OPRD1 heterodimerization, luminescence. P35372+P41143. activation, % at 9.3 µM. AID 504326. 340,000 compounds, 0.3% hits; in the data active means activation above about 18%;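 further: 0% = vehicle-treated cells and 100% = reference agonist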
HTR5A inv ag: inverse agonist of human HTR5A in OPRM1-OPRD1 counter-screen. 340,000 compounds, 0.083% hits. P47898. inhibition, % at 9.3 µM. HTR5A cell line, luminescence, inverse agonism; in the data active means inhibition mostly above about 23%, no sharp cut-off; inactive means mostly below about 18%;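 further: 0% = cells with DMSO and 100% = no-cell wells with DMSO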
MOR-DOR inv ag: mu-delta opioid heterodimer inverse agonism; P35372+P41143; cell-based MOR-DOR heterodimer luminescence; inhibition, % at 9.3 µM; 340,000 compounds, 0.21% hits; AID 504357; in the data active means inhibition above about 22%, passing the limit was not always enough;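 further: 0% = cells with DMSO and 100% = wells without cells with DMSO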
HTR5A ag: activates human HTR5A in OPRM1-OPRD1 agonist counter-screen; P47898; HTR5A agonist assay, luminescence, cell-based; activation, % at 9.3 µM; 340,000 compounds, 0.61% hits; in the data active means activation mostly above about 9.5%, no sharp cut-off; inactive means mostly below about 7.6%;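 further: 0% = cells with vehicle only and 100% = reference agonist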
OPRM1 ag: OPRM1 agonism in mouse HTR2A counterscreen | activation, % at 9.3 µM | U2OS OPRM1 beta-arrestin PathHunter, luminescence; DMSO 0%, DAMGO 9.3 µM 100% | shares compounds with HTR2A ag | 2,300 compounds, 5.3% hits;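 active means mean activation above the mean of DMSO-only wells plus 3 SD, cut at about 0.5% in these data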
Target sequence (P35372 whole entry, looked up): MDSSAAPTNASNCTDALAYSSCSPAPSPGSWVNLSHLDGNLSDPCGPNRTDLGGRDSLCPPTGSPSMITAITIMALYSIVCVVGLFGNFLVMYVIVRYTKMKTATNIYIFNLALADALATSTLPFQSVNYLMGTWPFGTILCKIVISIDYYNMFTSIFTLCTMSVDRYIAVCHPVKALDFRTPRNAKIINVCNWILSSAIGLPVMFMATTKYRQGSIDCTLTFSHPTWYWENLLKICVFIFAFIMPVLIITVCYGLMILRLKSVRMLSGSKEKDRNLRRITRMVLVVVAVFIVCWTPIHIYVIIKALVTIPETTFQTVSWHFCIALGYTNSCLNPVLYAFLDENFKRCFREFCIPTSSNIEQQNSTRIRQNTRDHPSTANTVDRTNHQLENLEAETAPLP
m5-HT2A ag conf: confirmation of mouse HTR2A serotonin receptor agonists; shares compounds with HTR2A ag; CHO-K1 PathHunter beta-arrestin recruitment, luminescence; DMSO 0%, 30 µM serotonin 100%; activation, % at 7.6 µM; 2,300 compounds, 19% hits; AID 624381;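 active means mean activation across triplicates above the hit threshold derived in the original primary screen, cut at about 15% in these data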
* = called active by the depositor; . = not tested or not shown; ! = not active in a repeat.

SMILES | HTR2A ag | OPRM1-OPRD1 ag | HTR5A inv ag | MOR-DOR inv ag | HTR5A ag | OPRM1 ag | m5-HT2A ag conf
c1ccc(COc2ccc(Nc3ncnc4nc[nH]c34)cc2)cc1 | 17* | 0 | -38 | -3 | 14 | -1 | -7
CCCCc1cn([C@@H](CCCCNC(=O)OC(C)(C)C)C(=O)N2CCN(C(=O)OC(C)(C)C)CC2)nn1 | 16* | -2 | -10 | 9 | 0 | -1 | -1
O=C(c1ccco1)N1CCC(c2nc3c(nnn3Cc3c(Cl)cccc3Cl)c(=O)[nH]2)CC1 | -3 | 0 | -30 | -3 | 1 | . | .
CCOC(=O)CC1(NC(=O)c2cc(COc3cccc(OC)c3)on2)CCCCC1 | 15* | 5 | 1 | -27 | 0 | -1 | -5
CC1CCN(C(=O)CN2C(=O)c3cccc4cccc(c34)C2=O)CC1 | 0 | -2 | 24 | 8 | -2 | . | .
O=C(Nc1ncccn1)C1c2ccccc2Oc2ccccc21 | 3 | -2 | 12 | 11 | 1 | . | .
COc1ccc(OC)c(CN2CCN(C(=O)c3cccc(S(=O)(=O)Nc4ccc(C)cc4)c3)CC2)c1 | 7 | 1 | 1 | -7 | 0 | . | .
CCOC(=O)CSc1[nH]c(=O)cc(C)c1C#N | 6 | -1 | -15 | 8 | -3 | . | .
CCc1ccc(CN2CCN(C(=O)c3ccco3)CC2)cc1 | 15* | 2 | -8 | -8 | 2 | -1 | 123*
CC(C)NC(=O)C1(C)CCN1C(=O)c1ccc(F)c(Cl)c1 (stereo not drawn) | 15* | . | . | . | . | -1 | -4
CCN1C(=O)[C@H]2[C@@H](c3ccc(Cl)cc3)N3C(=O)CN(CC4CC4)C(=O)[C@@]3(C)[C@H]2C1=O | 2 | -2 | 18 | 11 | -7 | . | .
COc1cccc(-c2cc(N3CCN(C(=O)c4ccoc4)CC3)n3nc(-c4cccc(Cl)c4)cc3n2)c1 | 16* | . | . | . | . | -1 | -1
O=C(CCC1CCCN(C(=O)Cn2cnnn2)C1)NCc1ccc(F)c(F)c1 (stereo not drawn) | 2 | 4 | -2 | -17 | 1 | . | .
CC1(C)Oc2ccc3ccc(=O)oc3c2/C(=C/Nc2cccc(O)c2)C1=O | 17* | . | . | . | . | 0 | 4
C=C1C(=O)OC2C=C(CO)CCC=C(CO)CC(OC(=O)C(C)C)C12 (stereo not drawn) | 0 | -2 | 0 | 13 | 0 | . | .
C#CCN(C[C@@H]1[C@@H](OC(=O)NCC2CCCCC2)[C@@H](OC(=O)NCC2CCCCC2)Cn2c(=O)ccc(=O)n21)S(=O)(=O)c1ccc(C)cc1 | 27* | . | . | . | . | 0 | 35*
Cn1c(=O)c2c(nc(Oc3ccccc3N)n2C)n(C)c1=O | 16* | 0 | 5 | 2 | -1 | 0 | -4
COC(=O)C[C@H]1C[C@@H]2c3cc(NC(=O)NC4CCCC4)ccc3O[C@@H]2[C@@H](CO)O1 | -3 | . | . | . | . | . | .
Cc1cc(C)n(C(=O)c2cc([N+](=O)[O-])cc([N+](=O)[O-])c2)n1 | 45* | 5 | 15 | -26 | -5 | 0 | -3
COc1ccccc1C(=O)NCCN1CCN(c2ccccc2)CC1 | 15* | 0 | -1 | 2 | 0 | -1 | 70*
O=[N+]([O-])c1ccc2ncnc(N3CCN(Cc4ccc5c(c4)OCO5)CC3)c2c1 | 31* | 2 | 6 | -13 | 2 | 0 | 73*
Cc1cc(OCC(=O)N(Cc2ccco2)C2CCS(=O)(=O)C2)cc(C)c1Cl (stereo not drawn) | 5 | . | . | . | . | . | .
COc1ccc(C2/C=C\CN(C(=O)Nc3ccccc3)CC(=O)N2Cc2ccc(F)cc2)cc1 (stereo not drawn) | 3 | -1 | 8 | 7 | -1 | . | .
COc1cc2c3nnc(-c4ccccc4)c-3cn(Cc3ccc(F)cc3)c2cc1OC | 32* | -2 | -8 | 10 | -1 | 0 | 21*
Cc1ccc(C2=NS(=O)(=O)N(C)C(C(=O)N3CCOCC3)=C2)cc1 | 2 | -1 | 3 | 7 | -1 | . | .
SMILES | HTR2A ag | OPRM1-OPRD1 ag | HTR5A inv ag | MOR-DOR inv ag | HTR5A ag | OPRM1 ag | m5-HT2A ag conf
O=C(CN1C(=O)C2CC=CCC2C1=O)Nc1nc2ccccc2s1 (stereo not drawn) | 16* | 0 | 20 | 2 | 3 | -1 | -2
CC(C)C[C@H](NC(=O)N1CC(=O)Nc2ccccc21)C(=O)N[C@H](Cc1c[nH]c2ccccc12)C(=O)O | -1 | -2 | 0 | 12 | -1 | . | .
COc1ccc(NC(=O)c2cccc([N+](=O)[O-])c2)cc1 | 1 | 1 | -7 | -5 | 2 | . | .
O=C1Cc2ccccc2Sc2ccc(O)cc21 | -8 | 0 | -12 | -2 | 3 | . | .
COc1ccc(C)cc1NC(=O)CCN1CCN(c2ccccc2F)CC1 | 18* | 2 | 0 | -12 | 0 | -1 | 57*
CCCC[C@@H]1C=C(C(=O)O)[C@H](c2ccc(Cl)cc2)N1S(=O)(=O)c1ccc(C)cc1 | -2 | -3 | -13 | 14 | 4 | . | .
Cc1nn(-c2ccccc2)c(C)c1NC(=O)COC(=O)c1ccc(O)cc1O | 1 | 0 | 5 | 0 | 2 | . | .
COc1ccc(Cl)cc1NC(=O)c1cc(-c2ccccc2O)n[nH]1 | 1 | 12 | 0 | -71 | 0 | . | .
Cc1[nH]c2ccccc2c1C(=O)COC(=O)C1CC(O)CN1S(=O)(=O)c1ccc(Cl)cc1 (stereo not drawn) | 15* | 2 | -6 | -9 | 2 | 0 | 5
Cc1ccc(-c2csc(NC(=O)c3cccc(C)c3)c2C(=O)O)cc1 | 15* | -1 | -48 | 4 | 4 | 0 | -2
COc1ccc(-c2nc(S(=O)(=O)c3ccccc3)c(N3CCN(C)CC3)o2)cc1 | -6 | . | . | . | . | . | .
CN1CCC(C(=O)C(=O)O)C1=O (stereo not drawn) | 5 | -1 | 8 | 6 | -2 | . | .
COc1ccc(C)cc1NC(=O)c1ccc(CN2CCN(c3ccccc3)CC2)cc1 | 36* | 0 | -12 | -1 | 6 | 0 | 61*
COc1ccccc1Nc1nc(N2CCOCC2)nc(N2CCOCC2)n1 | 16*! | -3 | -11 | 17 | -2 | 0 | 1
Cc1ccc(-c2csc(NC(=O)C3=NN(c4ccccc4)C(=O)CC3)n2)cc1 | 18* | -2 | 9 | 10 | 0 | 0 | -1
Cc1c(C(=O)Nc2ccc(S(=O)(=O)N3CCOCC3)cc2)cccc1[N+](=O)[O-] | 19* | -2 | 1 | 11 | 0 | 0 | 1
CCCCN1C(=O)C(CC(=O)NCc2cccc3ccccc23)CC(C(=O)N2CCOCC2)=C1C (stereo not drawn) | 15* | . | . | . | . | 0 | 4
CC(C)CCNC(=O)C1CCC(CNS(=O)(=O)c2ccc(Cl)cc2)CC1 (stereo not drawn) | 1 | 2 | -3 | -9 | 1 | . | .
COC(=O)CSc1[nH]c(=O)cc(C)c1C#N | 17* | -1 | 3 | 8 | -1 | 0 | -3
OCCCN=c1cc(-c2ccccc2)oc2ccc(Cl)cc12 | -3 | -2 | 12 | 12 | -2 | . | .
